# Active and inactive are the calls of the source. The calls were made as follows: active = hit-call score of the fitted dose curve at least 0.9, where 1 is the maximum; inactive = score below 0.9.
# Biological target: Cytochrome P450 2C19 (Homo sapiens) (UniProt P33261)
# Test: ERF_FR_ADME_hCYP2C19_Omeprazole: Eurofins (ERF) CYP450-related Enzyme Activity (ADME) Assay for CYP2C19, Omeprazole Substrate
# Protocol: ERF_FR_ADME_hCYP2C19_Omeprazole is a biochemical, single-readout assay that uses extracted gene-proteins in a cell-free assay. Measurements were taken 0.16 hour after chemical dosing in a 96-well plate. See CYP2C19 inhibition (HLM, omeprazole substrate).ERF_FR_ADME_hCYP2C19_Omeprazole is an assay component calculated from the ERF_FR_ADME_hCYP2C19_Omeprazole assay. It is designed to measure enzyme activity using a type of enzyme reporter as detected by peak area response of 5-hydroxyomeprazole with HPLC-MS/MS technology.Data from the assay component ERF_FR_ADME_hCYP2C19_Omeprazole was analyzed at the assay endpoint, ERF_FR_ADME_hCYP2C19_Omeprazole, in the positive analysis fitting direction relative to acetonitrile as the negative control and baseline of activity. Using a type of enzyme reporter, loss-of-signal activity can be used to understand changes in enzymatic activity as they relate to gene CYP2C19. To generalize the intended target to other relatable targets, this assay endpoint is annotated to the cyp intended target family, where the subfamily is steroidogenesis-related.
# Assay is performed using 0.5uM omeprazole, cells are pre-incubated for 5 minutes, and then 10 minutes incubation with NADPH at 37C. Test Sample Requirements: Minimum for 1) Screen: 100 ul of 10 mM stock -OR- 1 to 2 mg (pre-weighed). 2) Dose Response: 250 ul of 10 mM stock -OR- 1.5 to 2 mg (pre-weighed).
# Chain of Cytochrome P450 2C19 (Homo sapiens) (P33261 whole entry, looked up): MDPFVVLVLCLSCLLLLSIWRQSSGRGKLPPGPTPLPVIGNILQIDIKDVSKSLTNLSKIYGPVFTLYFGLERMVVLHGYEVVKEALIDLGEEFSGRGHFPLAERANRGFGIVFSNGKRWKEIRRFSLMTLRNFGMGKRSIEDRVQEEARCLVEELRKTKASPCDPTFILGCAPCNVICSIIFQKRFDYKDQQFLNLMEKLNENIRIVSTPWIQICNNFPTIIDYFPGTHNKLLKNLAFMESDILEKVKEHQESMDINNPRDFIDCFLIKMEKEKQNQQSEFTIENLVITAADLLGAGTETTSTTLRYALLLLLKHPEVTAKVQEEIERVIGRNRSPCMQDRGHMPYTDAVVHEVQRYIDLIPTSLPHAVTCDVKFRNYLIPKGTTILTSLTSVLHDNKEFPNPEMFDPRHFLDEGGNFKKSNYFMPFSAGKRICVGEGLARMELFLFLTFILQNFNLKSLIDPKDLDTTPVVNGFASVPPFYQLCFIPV
row,SMILES,AC50
1,O=C(/C=C/c1ccc(O)cc1)CC(=O)/C=C/c1ccc(O)cc1,1.74 µM (active)

# Source: PubChem BioAssay AID2284090 (EPA ToxCast)
